PubChem BioAssay (Tox21)
Records with an inconclusive call do not appear. Active and inactive are the calls of the source. Unless noted, calls follow the shape of the full dose curve.

Columns and labels:
[1] = qHTS assay to identify small molecule antagonists of the peroxisome proliferator-activated receptor delta (PPARd) signaling pathway - cell viability counter screen (AID 743213; active = well fitted curve in the direction sought with a large enough effect in the repeat runs; an effect the other way counts as inactive or inconclusive; also: nearly all actives have a fitted effect of over 50% in size)
In short: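 Same-well viability: cells pre-incubated 5 h, dosed with compound plus 300 nM L165041, kept 17 h at 37 C, FRET substrate 2 h RT, then CellTiter-Glo 30 min RT and luminescence.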

[2] = qHTS assay to identify small molecule agonists of the farnesoid-X-receptor (FXR) signaling pathway - cell viability counter screen (AID 743218; active = well fitted curve in the direction sought with a large enough effect in the repeat runs; an effect the other way counts as inactive or inconclusive; also: nearly all actives have a fitted effect of over 45% in size)
In short: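 Readout: CellTiter-Glo luminescence, 30 min RT, multiplexed after the FXR-bla FRET reading. HEK 293T FXR-UAS-bla cells received compound 5 h post-plating and were incubated 16 h at 37 C.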

[3] = qHTS assay to identify small molecule antagonists of the farnesoid-X-receptor (FXR) signaling pathway - cell viability counter screen (AID 743221; active = well fitted cell-killing curve with a large enough effect in the repeat runs, not every such curve was filed as active; also: nearly all actives have a fitted effect of over 50% in size)
In short: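 Cytotoxicity counter screen run in the FXR-bla reporter wells: HEK 293T cells exposed to compound with 50 uM (final) chenodeoxycholic acid for 16 h, 37 C, then viability measured by CellTiter-Glo luminescence after 30 min, room temperature.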

[4] = target: Vitamin D3 receptor (Homo sapiens) (UniProt P11473); test: qHTS assay to identify small molecule agonists of the vitamin D receptor (VDR) signaling pathway (AID 743222)
In short: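 Following 4 h attachment at 37C, VDR-bla cells (2,000 per well) received DMSO-dissolved compounds or controls. After 16 h incubation, LiveBLAzer B/G FRET substrate was added and fluorescence read 2 h later at room temperature.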

[5] = target: Vitamin D3 receptor (Homo sapiens) (UniProt P11473); test: qHTS assay to identify small molecule antagonists of the vitamin D receptor (VDR) signaling pathway (AID 743223; active = well fitted inhibition curve with a large enough effect in the signal ratio in the repeat runs, not every such curve was filed as active; the % refers to the signal ratio)
In short: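 Antagonist mode: compound added to VDR-bla cells alongside agonist 1alpha,25-dihydroxyvitamin D3 (3 nM final), incubation 16 h at 37C. Read-out is LiveBLAzer FRET fluorescence, 2 h at room temperature.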

[6] = qHTS assay to identify small molecule agonists of the vitamin D receptor (VDR) signaling pathway - cell viability counter screen (AID 743224; active = well fitted curve in the direction sought with a large enough effect in the repeat runs; an effect the other way counts as inactive or inconclusive; also: series mostly up to about 63 µM; nearly all actives have a fitted effect of over 50% in size)
In short: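 In parallel with the bla FRET readout, cytotoxicity toward VDR-bla cells after 16 h compound exposure was assessed by CellTiter-Glo, with luminescence recorded after a 30 min room-temperature incubation.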

[7] = qHTS assay to identify small molecule antagonists of the vitamin D receptor (VDR) signaling pathway - cell viability counter screen (AID 743225; active = well fitted curve in the direction sought with a large enough effect in the repeat runs; an effect the other way counts as inactive or inconclusive; also: nearly all actives have a fitted effect of over 50% in size)
In short: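 Cytotoxicity counter screen read by CellTiter-Glo luminescence (30 min, room temperature) in the same wells as the VDR-bla antagonist readout. HEK 293T VDR-UAS-bla cells had 16 h at 37C with compound and 3 nM (final) 1-alpha,25-dihydroxyvitamin D3, then 2 h with FRET substrate.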

[8] = qHTS assay to identify small molecule agonists of the NFkB signaling pathway (AID 1159509; active = well fitted curve in the direction sought with a large enough effect in the signal ratio in the repeat runs, not every such curve was filed as active; the % refers to the signal ratio; also: series mostly up to about 61 µM)
In short: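 Beta-lactamase reporter assay run in quantitative high-throughput format on an NF-kB-responsive ME-180 line, with 5 hr compound treatment and a FRET-based blue/green fluorescence readout.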

[9] = qHTS assay to identify small molecule agonists of the NFkB signaling pathway - cell viability counter screen (AID 1159515); also: series mostly up to about 61 µM; nearly all actives have a fitted effect of over 55% in size
In short: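 Plate 2,000 NFkB-bla ME-180 cells/well; incubate overnight. Add compounds, 5 hr at 37 C. Add FRET substrate, 1.5 hr RT. Add CellTiter-Glo, 30 min RT; read luminescence.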

[10] = qHTS assay to identify small molecule agonists of the endoplasmic reticulum stress response signaling pathway (AID 1159516; active = well fitted activation curve with a large enough effect in the signal ratio in the repeat runs, not every such curve was filed as active; the % refers to the signal ratio)
In short: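 Beta-lactamase expression from the ER stress response element in HeLa reporter cells is quantified with the LiveBLAzer B/G FRET substrate, read at 405 nm excitation after 2 hr at room temperature, following 5 hr compound treatment at 37 C.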

[11] = qHTS assay to identify small molecule agonists of the endoplasmic reticulum stress response signaling pathway - cell viability counter screen (AID 1159517)
In short: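 Steps: seed 1,500 ESRE-bla HeLa cells per well; incubate overnight at 37 C, 5% CO2; add compounds in DMSO for 5 hr; run FRET substrate 2 hr RT; add CellTiter-Glo, wait 30 min, read luminescence.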

[12] = qHTS assay to identify small molecule antagonists of the retinoid-related orphan receptor gamma (ROR-gamma) signaling pathway - cell viability counter screen (AID 1159520; active = well fitted curve in the direction sought with a large enough effect in the repeat runs; an effect the other way counts as inactive or inconclusive; also: nearly all actives have a fitted effect of over 50% in size)
In short: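 Tet-on ROR gamma CHO cells were given compounds for 2 hr, then doxycycline hyclate at 1 uM final, and incubated 16 hr at 37 C. Viability was measured as ATP content by CellTiter-Glo luminescence.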

[13] = target: Nuclear receptor ROR-gamma (Homo sapiens) (UniProt P51449); test: qHTS assay to identify small molecule antagonists of the retinoid-related orphan receptor gamma (ROR-gamma) signaling pathway (AID 1159521; active = well fitted curve in the direction sought with a large enough effect in the repeat runs; an effect the other way counts as inactive or inconclusive)
In short: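 Antagonist read-out: drop in luminescence (ONE-Glo) from an RORE-LUC reporter in CHO cells with doxycycline-inducible ROR-gamma; 2 hr compound pretreatment, 1 uM doxycycline, 16 hr incubation at 37 C.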

[14] = qHTS assay to identify small molecule agonists of the AP-1 signaling pathway - cell viability counter screen (AID 1159525); also: nearly all actives have a fitted effect of over 55% in size
In short: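 Same-well cytotoxicity counter screen of the Tox21 10K library in ME-180 cells. The readout is ATP-dependent luminescence after 5 h compound treatment. Data are normalised to DMSO and tetra n-octyl ammonium bromide controls.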

[15] = qHTS assay to identify small molecule agonists of the AP-1 signaling pathway (AID 1159526)
[16] = target: Retinoic acid receptor RXR-alpha (Homo sapiens) (UniProt P19793); test: qHTS assay to identify small molecule agonists of the RXR signaling pathway (AID 1159527); also: nearly all actives have a fitted effect of over 35% in size
In short: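 Agonist-mode beta-lactamase reporter assay: HEK 293T RXR-alpha-UAS-bla cells treated 16 hr at 37 C with compounds, 9-cis retinoic acid as positive control. LiveBLAzer FRET substrate, 405 nm excitation, 460/530 nm emission.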

[17] = target: Bile acid receptor (Homo sapiens) (UniProt Q96RI1); test: qHTS assay to identify small molecule antagonists of the farnesoid-X-receptor (FXR) signaling pathway (AID 743217; active = well fitted inhibition curve with a large enough effect in the signal ratio in the repeat runs, not every such curve was filed as active; the % refers to the signal ratio)
In short: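 FRET fluorescence after 2 h room-temperature LiveBLAzer loading gives the readout. Prior step: FXR-bla HEK 293T cells, seeded and incubated 5 h, received test compounds plus 50 uM final CDCA for 16 h at 37 °C.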

[18] = target: Bile acid receptor (Homo sapiens) (UniProt Q96RI1); test: qHTS assay to identify small molecule agonists of the farnesoid-X-receptor (FXR) signaling pathway (AID 743220; active = well fitted activation curve with a large enough effect in the signal ratio in the repeat runs, not every such curve was filed as active; the % refers to the signal ratio)
In short: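 FXR-UAS-bla HEK 293T cells carrying a UAS-driven beta-lactamase reporter were plated for 5 h at 37C/5% CO2, then exposed to DMSO-dissolved Tox21 10K compounds for 16 h at 37C. A LiveBLAzer B/G FRET substrate was loaded for 2 h at room temperature before fluorescence reading.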

Measured: Potency

Sequence of Retinoic acid receptor RXR-alpha (Homo sapiens) (P19793 whole entry, looked up): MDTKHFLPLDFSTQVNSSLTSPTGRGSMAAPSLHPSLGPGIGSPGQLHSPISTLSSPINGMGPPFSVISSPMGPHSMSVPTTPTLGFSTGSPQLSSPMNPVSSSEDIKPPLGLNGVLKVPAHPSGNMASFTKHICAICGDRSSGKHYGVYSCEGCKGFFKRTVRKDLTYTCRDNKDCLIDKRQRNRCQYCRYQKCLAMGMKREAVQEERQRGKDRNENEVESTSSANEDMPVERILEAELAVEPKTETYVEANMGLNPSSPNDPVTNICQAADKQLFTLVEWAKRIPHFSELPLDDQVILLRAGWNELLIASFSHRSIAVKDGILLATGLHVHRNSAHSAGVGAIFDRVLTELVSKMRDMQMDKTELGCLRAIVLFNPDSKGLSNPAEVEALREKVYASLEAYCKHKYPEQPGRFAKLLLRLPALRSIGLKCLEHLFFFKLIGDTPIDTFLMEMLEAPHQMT
Sequence of Vitamin D3 receptor (Homo sapiens) (P11473 whole entry, looked up): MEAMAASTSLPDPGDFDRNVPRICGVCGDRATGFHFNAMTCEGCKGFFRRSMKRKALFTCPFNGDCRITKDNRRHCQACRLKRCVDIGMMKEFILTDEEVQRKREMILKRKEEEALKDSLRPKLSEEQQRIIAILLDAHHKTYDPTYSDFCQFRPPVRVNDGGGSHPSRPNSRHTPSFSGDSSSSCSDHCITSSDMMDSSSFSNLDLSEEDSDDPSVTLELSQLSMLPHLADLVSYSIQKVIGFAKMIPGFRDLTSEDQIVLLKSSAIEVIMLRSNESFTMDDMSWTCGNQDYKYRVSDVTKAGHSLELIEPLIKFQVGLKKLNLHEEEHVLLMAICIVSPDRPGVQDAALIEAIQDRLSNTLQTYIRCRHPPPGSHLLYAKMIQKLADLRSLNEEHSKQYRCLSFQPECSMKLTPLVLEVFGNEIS
Sequence of Bile acid receptor (Homo sapiens) (Q96RI1 whole entry, looked up): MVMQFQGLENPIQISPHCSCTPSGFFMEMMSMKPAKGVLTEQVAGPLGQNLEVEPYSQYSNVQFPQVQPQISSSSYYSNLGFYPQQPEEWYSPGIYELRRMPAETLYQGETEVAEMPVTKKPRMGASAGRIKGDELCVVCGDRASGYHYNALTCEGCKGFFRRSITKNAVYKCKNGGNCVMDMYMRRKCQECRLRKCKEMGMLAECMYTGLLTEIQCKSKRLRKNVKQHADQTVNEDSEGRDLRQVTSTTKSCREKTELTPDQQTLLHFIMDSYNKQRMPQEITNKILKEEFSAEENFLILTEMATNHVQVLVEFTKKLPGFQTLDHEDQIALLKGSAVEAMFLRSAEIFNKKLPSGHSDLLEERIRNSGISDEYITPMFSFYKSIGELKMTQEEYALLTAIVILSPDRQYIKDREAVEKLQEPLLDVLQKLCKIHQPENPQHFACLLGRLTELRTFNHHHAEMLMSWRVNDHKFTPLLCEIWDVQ

CC(O)CO (configuration not stated)
not listed: [17] | [18]
inactive: all other assays above

CCCCC(CC)COC(=O)/C=C/c1ccc(OC)cc1 (configuration not stated)
not listed: [17] | [18]
inactive: all other assays above

Cc1ccccc1C(OCCN(C)C)c1ccccc1 (configuration not stated)
not listed: [4] | [5] | [15] | [16]
inactive: all other assays above

O=C(O)CS
not listed: [13] | [17] | [18]
inactive: all other assays above

CC(=O)Nc1nnc(S(N)(=O)=O)s1
not listed: [4] | [5] | [17] | [18]
inactive: all other assays above

O=S(=O)(O)c1ccc2cc(O)ccc2c1
not listed: [13] | [17] | [18]
inactive: all other assays above

NC(N)=NC(=O)c1nc(Cl)c(N)nc1N
not listed: [17] | [18]
inactive: all other assays above

O=S(=O)(O)NC1CCCCC1
not listed: [13] | [17] | [18]
inactive: all other assays above

CC(=O)OCC(COC(C)=O)OC(C)=O
not listed: [17] | [18]
inactive: all other assays above
